# An excerpt weighted towards active compounds, which were near 12% of everything screened.
# Pf growth 96h – Primary qHTS for delayed death inhibitors of the malarial parasite plastid, 96 hour incubation. 320,000 compounds, 6.9% hits. P. falciparum luciferase reporter growth, 96 h. Potency, µM (titrated, usually from 28.7 µM), actives largely listed as inhibitors
#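 Delayed-death screen, second-generation endpoint: infected erythrocytes, 2% hematocrit, 0.05% parasitemia final; 96 hours at 37 C, 5% CO2; luciferase detection reagent; luminescence decrease equals reduced growth.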
# SARS PLP yeast – qHTS of Yeast-based Assay for SARS-CoV PLP | S. cerevisiae expressing SARS-CoV PLpro, growth rescue | Potency, µM (series often up to 32.9 µM), most hits filed as activators | 330,000 compounds, 0.19% hits; calls by dose curve; also: nearly all actives have a fitted effect of over 55% in size
# Pf growth 48h – Primary qHTS for delayed death inhibitors of the malarial parasite plastid, 48 hour incubation; P. falciparum luciferase growth in erythrocytes, 48 h; Potency, µM (highest dose often 28.7 µM), usual class: inhibitors; 310,000 compounds, 5.9% hits
#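 Here the parasites carry a stable luciferase gene and grow inside erythrocytes in Albumax-based RPMI medium with compound for one erythrocytic cycle. Activity is scored as loss of luminescent signal.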
# Sm TGR block – qHTS Assay for the Inhibitors of Schistosoma Mansoni Peroxiredoxins; purified TGR, DTNB reduction, TNB absorbance 405 nm; Potency, µM (doses to about 114 µM), actives largely listed as inhibitors; Schistosoma mansoni thioredoxin glutathione reductase (TGR), Q962Y6; 360,000 compounds, 3% hits; AID 485364, 2010; also: nearly all actives have a fitted effect of over 60% in size
#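 TGR 20 nM + NADPH 100 uM (dispensed conc.), cpd preinc 15 min RT; start with NADPH (500 uM addition) then DTNB (15 mM addition). Kinetic TNB absorbance, 405 nm filter. Four-parameter Hill fit across titration.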
# Numbers stand for hits; . = inactive; ? = inconclusive; / = no result shown; [ ] = another dose, or the depositor's remark. Unless noted, calls follow the shape of the dose curve; as a rule, active = well fitted curve in the direction sought with a large enough effect; inconclusive = small, poorly fitted or top-dose-only effect, or another doubt; inactive = no such curve, though single readings can be large; an effect the other way counts as inactive or inconclusive.
SMILES,Pf growth 96h,SARS PLP yeast,Pf growth 48h,Sm TGR block
CCCCOc1ccc(C(C)NC(=O)c2cccc(Nc3nc4ccccc4n4nnnc34)c2)cc1 (centres undefined),/,/,/,.
Cc1ccc(/C=C2/SC(=S)N(CCC(=O)N3CCN(C)CC3)C2=O)cc1,11.7µM,.,?,.
Cc1nc2ccn(Cc3ccco3)c(=O)c2cc1C(=O)NCc1ccccc1,/,/,/,.
COc1ccc(/C=C(/C(=O)Nc2ccccc2C(=O)N2CCCC2)c2ccccc2)cc1,?,.,6.57µM,.
CN1CCN(S(=O)(=O)c2ccc(NC(=O)c3csc4ccccc34)cc2)CC1,/,.,4.65µM,.
CCOC(=O)c1ccc(NC(=S)Nc2cccc(C)n2)cc1,?,.,.,.
CCc1ccc2nc(N(CCN(CC)CC)C(=O)c3cccs3)sc2c1,/,/,/,.
CC(Nc1ccnc2cc(Cl)ccc12)c1ccc(S(N)(=O)=O)cc1 (centres undefined),2.3µM,.,1.9µM,.
CC1Sc2ccc(S(=O)(=O)N3CCC(C(=O)NCc4ccccc4)CC3)cc2NC1=O (centres undefined),1µM,.,?,.
CNC(=S)N1CCN(c2ccc([N+](=O)[O-])cc2)CC1,13µM,.,?,.
FC(F)(F)c1cccc(Cc2noc(CN3CCCC(OCc4ccccn4)C3)n2)c1 (centres undefined),15µM,.,.,.
COc1ccc(C(c2nnnn2Cc2ccc(F)cc2)N2CCN(c3ccc(OC)cc3)CC2)cc1 (centres undefined),.,.,10.4µM,.
CN(CC(O)COCc1ccccc1F)C1CCCCC1 (centres undefined),.,.,.,.
Cc1ccc(Nc2nnc(SCC(=O)c3ccc(O)cc3O)s2)cc1,2.1µM,.,?,.
Nc1ccccc1SCC(=O)Nc1ccc2c(c1)OCCO2,.,.,.,.
Cc1ccc(C)c(NC(=O)Cn2nc(C)c3nn(-c4ccc(Cl)cc4)c(C)c3c2=O)c1,/,/,/,.
Cn1c2ccccc2c2cnn(CC(=O)NCCCN3CCCCC3)c(=O)c21,/,/,/,.
COc1ccc(C(=O)CCC(=O)Nc2cc(Cl)c(O)c(Cl)c2)cc1,.,.,.,35µM
CCOc1ccc(CN(C)C(=O)CCl)cc1,.[5.75 µM],.,6.6µM,16µM
COc1ccc(CCNC(=O)c2ccc3c(c2)N(Cc2ccc(Cl)cc2)C(=O)c2ccccc2S3)cc1OC,/,/,/,.
COc1ccc(CCNC(=O)c2ccc(S(=O)(=O)N(C)c3ccccc3)cc2)cc1OC,?,.,?,.
O=C(NCCc1ccccc1)c1ccc(Cl)c(S(=O)(=O)N2CCCC2)c1,10.4µM,.,.,.
COc1ccc(C(c2nnnn2CC2CCCO2)N2CCN(c3ccccc3)CC2)cc1 (centres undefined),.,.,?,.
COc1ccccc1CN(C)C(=O)CSCC(=O)Nc1ccccc1F,/,.,/,/
COc1ccc(Cl)cc1C(Nc1cccnc1)c1ccc2cccnc2c1O (centres undefined),?,.,5.2µM,0.1µM
SMILES,Pf growth 96h,SARS PLP yeast,Pf growth 48h,Sm TGR block
CCOC(=O)c1sc(N)c(C#N)c1CSc1nnc(C2CCCCC2)n1N,10.4µM,.,/,.[11.4 µM]
Cc1ccc(Nc2ncnc(N)n2)cc1C,4.15µM,.,.,.
CCOc1ccc(N2C(=O)c3cccnc3C2Nc2ccc(C)cc2)cc1 (centres undefined),1.7µM,.,9.3µM,?
COc1ccc(C2/C=C\CN(C(=O)c3ccc(C)cc3)CC(=O)N2Cc2ccc(F)cc2)cc1 (centres undefined),?,.,?,.
CCCCCn1c(=O)c(C(=O)NCc2ccccc2Cl)c(O)c2ccccc21,?,.,7.4µM,.
COc1ccc2oc(-c3ccco3)cc(=O)c2c1,?,.,.,.
CN(Cc1ccc(F)cc1)C(=O)c1cccc(S(=O)(=O)N2CCN(c3ccccc3)CC2)c1,?,.,9.3µM,.
Cc1ccc(NC(=O)CCn2cccc2)cc1F,/,.,/,?
COc1ccc2c(c1)c1c(c(=O)n(Cc3ccccc3)c(=O)n1CC(=O)Nc1c(C)cccc1C)n2C,/,/,/,.
NS(=O)(=O)c1cc2c(cc1C(F)(F)F)N[C@H](Cc1ccccc1)NS2(=O)=O,.,/,.,/
COc1ccc(NC(=O)c2ccc3ccccc3c2)cc1,?,.,.,.
CC(C)(C)OC(=O)C[C@@H]1C/C=C\C[C@H](CC(=O)N(CCO)Cc2ccccc2)C(=O)N[C@@H](Cc2c[nH]c3ccccc23)COC1=O,/,.,/,/
COc1ccc2c(C)c(CC(=O)N3C[C@H]4C[C@@H](C3)c3cccc(=O)n3C4)c(=O)oc2c1C,?,.,.,.
CC(C)[C@@H](C(=O)N1CCN(Cc2ccc3c(c2)OCO3)CC1)n1nnc2ccccc2c1=O,13.1µM,.,?,.
O=C(Cn1cnc2c(nnn2-c2ccc(F)cc2)c1=O)NCc1ccco1,.,.,.,79.4µM
CCN1CCN(C(=O)c2oc(=O)c3ccccc3c2-c2ccc(C)cc2)CC1,4.7µM,.,?,.
COc1ccc(C(=O)CCC(=O)Nc2ccc(OC)c(Cl)c2)cc1,/,/,/,.
COc1ccc(NC(=O)Cc2nc3ccccc3[nH]2)cc1,?,.,11.7µM,.
Cc1ccc(C)c(S(=O)(=O)N2CCC(c3nc4c(nnn4Cc4ccc5c(c4)OCCO5)c(=O)[nH]3)CC2)c1,.,.,?,.
COc1cc(/C=C2\SC(=Nc3ccc(O)cc3)NC2=O)cc(OC)c1OC,?,.,?,.
Cc1ccc(CNC(=O)CCn2cc(-c3ccc(F)cc3)nc2-c2ccncc2)cc1,?,.,8.28µM,.
O=C(CN1C2CCC1CC(O)(c1cccnc1)C2)Nc1ccc2c(c1)OCO2 (centres undefined),8.28µM,.,.,.
Cc1ccc(-c2csc(NC(=O)c3cccc(S(=O)(=O)N4CCN(C)CC4)c3)n2)cc1,7.38µM,.,.,.
CCOC(=O)N1CCN(S(=O)(=O)c2cc(OCC(=O)NC3CCCCC3)c(C)cc2Cl)CC1,0.657µM,.,/,.
COc1ccc(OCc2nc(C#N)c(NCc3ccccc3Cl)o2)cc1,/,/,/,.
CCOc1ccccc1NC(=O)CSc1ncc2c(n1)-c1ccccc1N(CC)S2(=O)=O,/,/,/,.
Clc1ncnc2scc(C3COc4ccccc4O3)c12 (centres undefined),2.62µM,.,2.94µM,?
CC(=O)Nc1ccc(NC(=O)CCc2ccc(C)o2)cc1,.,.,.,.
COc1ccc(-n2cc(-c3ccccc3)c3c(NC4CCCC4)ncnc32)cc1,/,/,/,.
